The values below come from PubChem BioAssay.

A short description of test [1]: optical density shifts of acrAB sulA E. coli – strain DRC41, OD650, 48 h, E. coli filamentation inducer project, primary screen (AID 1152).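 Further: E. coli MC1000 strain DRC41 lacking acrAB efflux pump and sulA.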 The conditions noted are these: higher = more signal, called active from +8 up or from −8 down.
A short description of test [2]: probe aLefty1 binding on compound microarray – biochemical, small-molecule microarray, 635/667 nm fluorescence, primary screen (AID 1153).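 Further: score merges spot fluorescence with signal-to-noise ratio from the scanned slide images.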 Conditions: higher = more signal.
Test [3] is described as follows: plasmodial surface anion channel blockers, osmotic lysis – cell-based, P. falciparum Indochina, OD700, 1 h, primary screen (AID 1154). The conditions noted are these: P. falciparum Indochina infected RBC osmotic lysis, higher = more signal, called active from +8 up or from −8 down.
The nature of test [4]: plasmodial surface anion channel blockers, osmotic lysis – cell-based, P. falciparum Indochina, OD700, 2 h, primary screen (AID 1155).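 Further: lysis reports solute entry through the parasite surface anion channel PSAC.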 Conditions: P. falciparum Indochina infected erythrocytes, higher = more signal, called active from +8 up or from −8 down.
Test [5] in a line: changes in parasitized red cell lysis, either direction – P. falciparum Indochina, OD700, 3 h, PSAC antagonist project, primary screen (AID 1156). The conditions noted are these: P. falciparum-infected erythrocytes, osmotic lysis, higher = more signal, called active from +8 up or from −8 down.
Test [6] in a line: plasmodial surface anion channel blockers, osmotic lysis – cell-based, P. falciparum Indochina, OD700, 18 h, primary screen (AID 1157). The conditions noted are these: P. falciparum Indochina infected erythrocytes, osmotic lysis OD700, 18 h; higher = more signal, called active from +8 up or from −8 down.
Test [7] is described as follows: S6 kinase pathway phospho-S6 level changes – cell-based, A549, cytoblot, luminescence, serum-stimulated, primary screen (AID 1158).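 Further: serum-stimulated A549 lung adenocarcinoma cells; signal is phosphorylated S6 detected by cytoblot immunostaining with HRP secondary.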 Conditions: 5 h, higher = more signal.
Test [8] has as its target NADPH oxidase 2 (Homo sapiens) (UniProt P04839). Nature of the test: compounds shifting NOX2 Amplex Red fluorescence – cell-based, HEK293-NOX2, PMA-stimulated, NOX inhibitor project, primary screen (AID 1159). Further: test concentration not given here. The conditions noted are these: 45 min, higher = more signal, called active from +8 up or from −8 down.
Test [9] has as its target NADPH oxidase 4 (Homo sapiens) (UniProt Q9NPH5). As to the kind of experiment: compounds shifting NOX4 Amplex Red fluorescence – cell-based, HEK293-NOX4, tetracycline-induced, NOX inhibitor project, primary screen (AID 1160). Conditions: HEK293-NOX4, Amplex Red H2O2 fluorescence, 45 min; higher = more signal, called active from +8 up or from −8 down.
Test [10] concerns the target NADPH oxidase 5 (Homo sapiens) (UniProt Q96PH1). Nature of the test: compounds shifting NOX5 Amplex Red fluorescence – cell-based, HEK293-NOX5, NOX inhibitor project, primary screen (AID 1161). The conditions noted are these: HEK293-NOX5, ionomycin, 45 min, higher = more signal.
A short description of test [11]: compound effects on lung adenocarcinoma cell viability – A549, calcein-AM fluorescence, 48 h, basal, profiling panel (AID 1162). Further: test concentration not given here. The conditions noted are these: higher = more signal.
A short description of test [12]: compound effects on differentiated 3T3-L1 adipocyte viability – cell-based, 3T3-L1 adipocytes, calcein-AM fluorescence, 48 h, basal, profiling panel (AID 1163). Further: test concentration not given here. Conditions: 3T3-L1 adipocytes viability, higher = more signal.
Test [13] is described as follows: compound effects on hepatocellular carcinoma cell viability – HepG2, calcein-AM fluorescence, 48 h, basal, profiling panel (AID 1164). Further: test concentration not given here. Conditions: higher = more signal.
The nature of test [14]: compound effects on multiple myeloma cell viability – MM1S, calcein-AM fluorescence, 48 h, basal, profiling panel (AID 1165). Further: test concentration not given here. Conditions: higher = more signal.
Test [15] is described as follows: calcein-AM signal in unstimulated myeloma cells – cell-based, calcein-AM fluorescence, 48 h, PK04 Diversity Set, profiling panel (AID 1166).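 Further: cells grown under basal conditions without added stimulus; test concentration not given here.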 The conditions noted are these: RPMI8226 myeloma viability, higher = more signal.
Test [16] can be described thus: JC-1 mitochondrial signal, unstimulated HepG2 cells – cell-based, JC-1 fluorescence, 24 h, 100 nL compound, profiling panel (AID 1167). Further: test concentration not given here. The conditions noted are these: HepG2 mitochondrial potential, higher = more signal.
Test [17] can be described thus: JC-1 mitochondrial signal, unstimulated adipocytes – cell-based, JC-1 fluorescence, 3T3-L1 adipocytes, 24 h, 100 nL compound, profiling panel (AID 1168). Further: test concentration not given here. Conditions: JC-1 mitochondrial fluorescence, higher = more signal, called active from +8 up or from −8 down.
A short description of test [18]: JC-1 mitochondrial signal, unstimulated myeloma cells – cell-based, JC-1 fluorescence, RPMI8226, 24 h, 100 nL compound, profiling panel (AID 1169). Further: test concentration not given here. The conditions noted are these: JC-1 mitochondrial potential fluorescence, higher = more signal.
The nature of test [19]: JC-1 mitochondrial signal, unstimulated MM1S myeloma – cell-based, JC-1 fluorescence, 24 h, 100 nL compound, profiling panel (AID 1170). Further: test concentration not given here. The conditions noted are these: MM1S mitochondrial potential, higher = more signal.
Test [20] can be described thus: resazurin metabolic signal in A549 cells – cell-based, resazurin fluorescence, 24 h, PK04 Diversity Set, profiling panel (AID 1171). Further: test concentration not given here. The conditions noted are these: A549 viability, higher = more signal, called active from +8 up or from −8 down. In general terms: The colour change of resazurin is a common sign of viable cells or microbes.

Activity calls are given as the source filed them.

Chain of NADPH oxidase 5 (Homo sapiens) (Q96PH1 whole entry, looked up): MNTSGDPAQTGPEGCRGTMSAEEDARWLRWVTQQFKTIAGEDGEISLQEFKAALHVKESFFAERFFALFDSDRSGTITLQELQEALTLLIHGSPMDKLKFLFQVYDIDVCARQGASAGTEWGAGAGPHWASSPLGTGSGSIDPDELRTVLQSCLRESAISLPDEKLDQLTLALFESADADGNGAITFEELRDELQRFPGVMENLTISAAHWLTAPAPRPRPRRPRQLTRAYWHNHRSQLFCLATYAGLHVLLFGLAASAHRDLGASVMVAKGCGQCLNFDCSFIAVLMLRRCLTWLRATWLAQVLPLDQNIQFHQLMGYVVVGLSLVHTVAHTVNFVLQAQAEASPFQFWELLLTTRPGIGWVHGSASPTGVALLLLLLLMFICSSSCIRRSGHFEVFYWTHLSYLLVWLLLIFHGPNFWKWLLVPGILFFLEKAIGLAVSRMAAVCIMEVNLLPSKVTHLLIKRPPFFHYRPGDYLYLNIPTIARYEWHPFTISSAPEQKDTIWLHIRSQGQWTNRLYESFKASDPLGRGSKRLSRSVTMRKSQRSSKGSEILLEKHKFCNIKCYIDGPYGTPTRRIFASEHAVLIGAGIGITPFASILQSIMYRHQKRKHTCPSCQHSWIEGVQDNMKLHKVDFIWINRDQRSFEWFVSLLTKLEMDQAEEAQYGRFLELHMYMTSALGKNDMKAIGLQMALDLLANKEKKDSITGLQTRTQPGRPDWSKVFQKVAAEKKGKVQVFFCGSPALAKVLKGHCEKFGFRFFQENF
Chain of NADPH oxidase 4 (Homo sapiens) (Q9NPH5 whole entry, looked up): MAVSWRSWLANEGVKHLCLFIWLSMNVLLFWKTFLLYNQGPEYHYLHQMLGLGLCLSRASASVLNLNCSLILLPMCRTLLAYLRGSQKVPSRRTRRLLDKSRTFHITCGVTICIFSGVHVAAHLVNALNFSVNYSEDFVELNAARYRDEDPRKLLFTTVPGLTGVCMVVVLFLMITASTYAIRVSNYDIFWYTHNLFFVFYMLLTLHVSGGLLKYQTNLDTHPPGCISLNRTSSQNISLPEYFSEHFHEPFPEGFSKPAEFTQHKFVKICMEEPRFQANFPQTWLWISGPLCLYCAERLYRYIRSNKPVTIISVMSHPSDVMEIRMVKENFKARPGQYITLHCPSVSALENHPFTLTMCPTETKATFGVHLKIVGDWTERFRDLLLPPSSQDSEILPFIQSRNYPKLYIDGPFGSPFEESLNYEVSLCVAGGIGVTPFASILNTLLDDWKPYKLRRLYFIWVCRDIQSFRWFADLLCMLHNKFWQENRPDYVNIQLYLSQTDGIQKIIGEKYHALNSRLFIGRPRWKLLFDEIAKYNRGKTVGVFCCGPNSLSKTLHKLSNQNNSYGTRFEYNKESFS
Chain of NADPH oxidase 2 (Homo sapiens) (P04839 whole entry, looked up): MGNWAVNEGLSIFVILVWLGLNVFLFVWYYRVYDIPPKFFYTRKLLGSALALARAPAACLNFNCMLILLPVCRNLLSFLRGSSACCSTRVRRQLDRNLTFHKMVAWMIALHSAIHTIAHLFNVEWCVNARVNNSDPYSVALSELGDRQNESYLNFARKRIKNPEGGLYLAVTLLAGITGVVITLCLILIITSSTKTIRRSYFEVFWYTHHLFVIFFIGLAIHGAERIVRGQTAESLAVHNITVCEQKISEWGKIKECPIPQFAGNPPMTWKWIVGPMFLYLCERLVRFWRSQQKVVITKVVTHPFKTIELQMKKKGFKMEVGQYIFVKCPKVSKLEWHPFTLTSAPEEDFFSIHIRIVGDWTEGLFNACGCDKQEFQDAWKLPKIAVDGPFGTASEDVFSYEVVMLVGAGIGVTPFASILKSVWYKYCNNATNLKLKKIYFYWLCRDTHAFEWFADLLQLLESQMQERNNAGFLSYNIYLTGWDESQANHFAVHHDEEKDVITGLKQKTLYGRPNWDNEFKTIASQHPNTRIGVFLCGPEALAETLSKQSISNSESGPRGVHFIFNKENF

`CCOC(=O)CCN1C(=O)[C@H]2[C@H]3[C@H](O)[C@H](O)CC(=NOC[C@@H](O)COCc4ccco4)[C@H]3CC[C@H]2C1=O`: the z-score in test [1] was -0.923 (inactive); in [3], 0.73 (inactive); in test [4], -1.31 (inactive); in test [5] it was 0.318 (inactive); in [6], -2.76 (inactive); in test [7], 0.141. Moreover, the z-score in test [8] is -0.343 (inactive); in test [9] it was 0.0781 (inactive); in test [10], -0.498; in test [11], -1.43; in test [12], 0.8; in test [13] it was -0.524. The z-score in [14] was -2.09; in test [15] it was -2.29; in test [16], -0.803; in [17], -0.433 (inactive); in [18] it was -0.126; in test [19] it was -0.612. Further, the z-score in [20] was -0.383 (inactive). In test [2], this compound came in with a composite z-score of -0.101.

As for `CCN1C(=O)[C@H]2[C@H]3[C@H](O)[C@H](O)CC(=NOCc4ccccc4)[C@@H]3CC[C@H]2C1=O`, the z-score was 0.401 (inactive) in test [1]; 0.425 (inactive) in test [3]; -1.09 (inactive) in [4]; -0.0231 (inactive) in [5]; -2.2 (inactive) in [6]; 2.27 in test [7]. The z-score in test [8] was -0.521 (inactive); in [9], -0.0627 (inactive); in [10], 0.388; in test [11] it was 0.391; in test [12], 0.817; in [13] it was 1.43. Also, the z-score in test [14] is 0.565; in test [15] it was -0.714; in [16] it was 0.402; in test [17] it was 0.752 (inactive); in [18], -0.0637; in test [19], -0.758. In addition, the z-score in [20] was -0.725 (inactive). Also, in test [2], the composite z-score turned out to be 0.0224.

Regarding `COC(=O)[C@@]1(Cc2ccc(OC)cc2)[C@H]2c3cc(C(=O)N4CCCC4)n(Cc4cc(F)c(F)c(F)c4)c3C[C@H]2CN1C(=O)c1ccccc1`, the z-score is -2.13 (inactive) in [1]; 1.1 (inactive) in test [3]; 1.07 (inactive) in [4]; 0.718 (inactive) in [5]; 0.911 (inactive) in test [6]; -0.215 in test [7]. For the same compound, the z-score in [8] is 1.01 (inactive); in test [9], -0.256 (inactive); in [10] it was 0.603; in test [11], -1.19; in [12] it was -0.0755; in test [13] it was -0.521. For the same compound, the z-score in test [14] was -1; in test [15] it was -3.11; in [16], 1.31; in test [17] it was -1.6 (inactive); in test [18], -0.87; in test [19], -1.2. The z-score in test [20] was -1.08 (inactive). The composite z-score in test [2] was found to be 2.39.

As to `CC(C)=CCCC(C)=CCON=C1[C@H]2CCn3c(=O)n(Cc4cc5c(cc4Cl)OCO5)c(=O)n3[C@H]2[C@H](O)[C@@H]2O[C@H]12`, the z-score in [1] was -0.939 (inactive); in test [3], 1.34 (inactive); in test [4], 0.722 (inactive); in test [5] it was 0.555 (inactive); in [6], 0.38 (inactive); in [7], 0.181. Besides, the z-score in test [8] is 0.594 (inactive); in test [9], -1.12 (inactive); in test [10] it was -0.711; in test [11] it was -0.305; in [12], 0.123; in test [13], 0.42. In addition, the z-score in test [14] was -0.918; in test [15], -0.497; in test [16], -0.298; in [17], -0.992 (inactive); in test [18], -0.702; in test [19] it was 1.17. In [20], the z-score is -0.386 (inactive). Besides, the composite z-score in test [2] was -0.0559.

`C=C(/C(=C/C[C@H](OC(=O)c1ccncc1)c1ccc(OCCO)cc1)c1cnc2ccccc2c1)C(C)C`: the z-score in [1] was -0.592 (inactive); in [3] it was 18.5 (active); in [4], 3.04 (inactive); in test [5], 1.11 (inactive); in test [6], 0.724 (inactive); in test [7], -0.288. Besides, the z-score in test [8] was -0.513 (inactive); in test [9] it was -0.346 (inactive); in [10] it was -0.699; in [11], 1.31; in test [12], -0.122; in test [13] it was 0.0253. The z-score is -2.75 in test [14]; -0.294 in test [15]; 0.92 in test [16]; -0.69 (inactive) in test [17]; -0.815 in test [18]; -0.0967 in [19]. Moreover, the z-score in [20] was 0.58 (inactive). The compound also showed a composite z-score in test [2] of 0.188.
